# Assay results as given in the supplement of paper PMC7411054.
# Where a name gives a salt, the structure may show the parent alone.
# How the values were obtained:
# Settings in all cases: treatment time: 24 h
# A549-ACTB-RAB5A [1] = experiment: lowest phenotypically active concentration; higher = less potent
# How it was run: (§1)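 Each of fifteen gene-edited A549, HepG2 and WPMY1 reporter lines, marked with BFP for segmentation and GFP and RFP/FusionRed, was treated in four wells at 0.3, 1, 3 or 9 µM for 24 h prior to live imaging. Normalisation of per-well live-cell features used solvent control wells. Deviation needed ≥3 of 4 wells beyond the 95th percentile of control Euclidean distances, and reproducibility needed a median replicate Pearson correlation above the 95th percentile of non-replicates. Both were required for phenotypic activity.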
# A549-CANX-COX4 [2] = experiment: as above
# How it was run: as §1
# A549-GM130-SQSTM1 [3] = experiment: as above
# How it was run: as §1
# A549-TP53BP1-CLTA [4] = experiment: as above
# How it was run: as §1
# A549-TUBA1B-RELA [5] = experiment: as above
# How it was run: as §1
# A549-ACTB-RAB5A [6] = experiment: phenotypically active (imaging signature differs from DMSO and reproducible) at any of 0.3-9 uM (binary (1 = active, 0 = inactive)); higher = active
# How it was run: as §1
# A549-CANX-COX4 [7] = experiment: as above
# How it was run: as §1
# A549-GM130-SQSTM1 [8] = experiment: as above
# How it was run: as §1
# A549-TP53BP1-CLTA [9] = experiment: as above
# How it was run: as §1
# A549-TUBA1B-RELA [10] = experiment: as above
# How it was run: as §1
# HepG2-ACTB-RAB5A = experiment: as above
# How it was run: as §1
# HepG2-CANX-COX4 = experiment: as above
# How it was run: as §1
# HepG2-GM130-SQSTM1 = experiment: as above
# How it was run: as §1
# HepG2-TP53BP1-CLTA = experiment: as above
# How it was run: as §1
# HepG2-TUBA1B-RELA = experiment: as above
# How it was run: as §1
# WPMY1-ACTB-RAB5A = experiment: as above
# How it was run: as §1
# WPMY1-CANX-COX4 = experiment: as above
# How it was run: as §1
# WPMY1-GM130-SQSTM1 = experiment: as above
# How it was run: as §1
# WPMY1-TP53BP1-CLTA = experiment: as above
# How it was run: as §1
# WPMY1-TUBA1B-RELA = experiment: as above
# How it was run: as §1
SMILES,lowest phenotypically active concentration (A549-ACTB-RAB5A [1]) [µM],lowest phenotypically active concentration (A549-CANX-COX4 [2]) [µM],lowest phenotypically active concentration (A549-GM130-SQSTM1 [3]) [µM],lowest phenotypically active concentration (A549-TP53BP1-CLTA [4]) [µM],lowest phenotypically active concentration (A549-TUBA1B-RELA [5]) [µM],phenotypically active (A549-ACTB-RAB5A [6]),phenotypically active (A549-CANX-COX4 [7]),phenotypically active (A549-GM130-SQSTM1 [8]),phenotypically active (A549-TP53BP1-CLTA [9]),phenotypically active (A549-TUBA1B-RELA [10]),phenotypically active (HepG2-ACTB-RAB5A),phenotypically active (HepG2-CANX-COX4),phenotypically active (HepG2-GM130-SQSTM1),phenotypically active (HepG2-TP53BP1-CLTA),phenotypically active (HepG2-TUBA1B-RELA),phenotypically active (WPMY1-ACTB-RAB5A),phenotypically active (WPMY1-CANX-COX4),phenotypically active (WPMY1-GM130-SQSTM1),phenotypically active (WPMY1-TP53BP1-CLTA),phenotypically active (WPMY1-TUBA1B-RELA)
Cc1ccc(C(=O)N(CCCN)[C@@H](c2nc3cc(Cl)ccc3c(=O)n2Cc2ccccc2)C(C)C)cc1 [Ispinesib],≤ 0.3,≤ 0.3,≤ 0.3,≤ 0.3,≤ 0.3,1 (active),1 (active),1 (active),1 (active),1 (active),1 (active),1 (active),1 (active),1 (active),1 (active),1 (active),1 (active),1 (active),1 (active),1 (active)
CC[C@@H](N)CNc1ccnc(-c2cc(-c3cnn(C)c3)ccc2O)n1,1,3,1,1,1,1 (active),1 (active),1 (active),1 (active),1 (active),1 (active),1 (active),1 (active),1 (active),1 (active),1 (active),1 (active),1 (active),1 (active),1 (active)
CCN(CCO)CCCOc1ccc2c(Nc3cc(CC(=O)Nc4cccc(F)c4)n[nH]3)ncnc2c1 [barasertib-HQPA],≤ 0.3,≤ 0.3,≤ 0.3,≤ 0.3,≤ 0.3,1 (active),1 (active),1 (active),1 (active),1 (active),1 (active),1 (active),1 (active),1 (active),1 (active),1 (active),1 (active),1 (active),1 (active),1 (active)
CON(C)C(=O)N1N=C(c2cc(F)ccc2F)S[C@@]1(CCCN)c1ccccc1 [ARRY 520 trifluoroacetate],≤ 0.3,≤ 0.3,≤ 0.3,≤ 0.3,≤ 0.3,1 (active),1 (active),1 (active),1 (active),1 (active),1 (active),1 (active),1 (active),1 (active),1 (active),1 (active),1 (active),1 (active),1 (active),1 (active)
Nc1cccc(-c2cc3c(Oc4cccc(O)c4)ncnc3[nH]2)c1,1,1,9,1,1,1 (active),1 (active),1 (active),1 (active),1 (active),1 (active),1 (active),1 (active),1 (active),1 (active),1 (active),1 (active),1 (active),1 (active),1 (active)
Cc1ccc(C(=O)N(CCCN)[C@@H](c2oc3cc(Cl)ccc3c(=O)c2Cc2ccccc2)C(C)C)cc1,≤ 0.3,≤ 0.3,≤ 0.3,≤ 0.3,≤ 0.3,1 (active),1 (active),1 (active),1 (active),1 (active),1 (active),1 (active),1 (active),1 (active),1 (active),1 (active),1 (active),1 (active),1 (active),1 (active)
COc1cc(/C=C/C(=O)N2CCC=CC2=O)cc(OC)c1OC [Piperlongumine],3,9,3,9,9,1 (active),1 (active),1 (active),1 (active),1 (active),1 (active),1 (active),1 (active),1 (active),1 (active),1 (active),1 (active),1 (active),1 (active),1 (active)
Cc1cnc(NC(=O)Nc2cc(Br)c(C)cc2OC[C@@H]2CNCCO2)cn1,3,3,3,1,1,1 (active),1 (active),1 (active),1 (active),1 (active),1 (active),1 (active),1 (active),1 (active),1 (active),1 (active),1 (active),1 (active),1 (active),1 (active)
COCC(=O)O[C@]1(CCN(C)CCCc2nc3ccccc3[nH]2)CCc2cc(F)ccc2[C@@H]1C(C)C [mibefradil],3,9,3,9,3,1 (active),1 (active),1 (active),1 (active),1 (active),1 (active),1 (active),1 (active),1 (active),1 (active),1 (active),1 (active),1 (active),1 (active),1 (active)
COC(=O)Nc1nc2ccc(C(=O)c3cccs3)cc2[nH]1 [Nocodazole],≤ 0.3,≤ 0.3,≤ 0.3,≤ 0.3,≤ 0.3,1 (active),1 (active),1 (active),1 (active),1 (active),1 (active),1 (active),1 (active),1 (active),1 (active),1 (active),1 (active),1 (active),1 (active),1 (active)
CC(C)(C)c1cnc(CSc2cnc(NC(=O)C3CCNCC3)s2)o1,≤ 0.3,≤ 0.3,≤ 0.3,≤ 0.3,≤ 0.3,1 (active),1 (active),1 (active),1 (active),1 (active),1 (active),1 (active),1 (active),1 (active),1 (active),1 (active),1 (active),1 (active),1 (active),1 (active)
